Assay [1] concerns the target T1, Tyrosine-protein kinase receptor TYRO3 (Homo sapiens) (UniProt Q06418).
T1 sequence (whole entry): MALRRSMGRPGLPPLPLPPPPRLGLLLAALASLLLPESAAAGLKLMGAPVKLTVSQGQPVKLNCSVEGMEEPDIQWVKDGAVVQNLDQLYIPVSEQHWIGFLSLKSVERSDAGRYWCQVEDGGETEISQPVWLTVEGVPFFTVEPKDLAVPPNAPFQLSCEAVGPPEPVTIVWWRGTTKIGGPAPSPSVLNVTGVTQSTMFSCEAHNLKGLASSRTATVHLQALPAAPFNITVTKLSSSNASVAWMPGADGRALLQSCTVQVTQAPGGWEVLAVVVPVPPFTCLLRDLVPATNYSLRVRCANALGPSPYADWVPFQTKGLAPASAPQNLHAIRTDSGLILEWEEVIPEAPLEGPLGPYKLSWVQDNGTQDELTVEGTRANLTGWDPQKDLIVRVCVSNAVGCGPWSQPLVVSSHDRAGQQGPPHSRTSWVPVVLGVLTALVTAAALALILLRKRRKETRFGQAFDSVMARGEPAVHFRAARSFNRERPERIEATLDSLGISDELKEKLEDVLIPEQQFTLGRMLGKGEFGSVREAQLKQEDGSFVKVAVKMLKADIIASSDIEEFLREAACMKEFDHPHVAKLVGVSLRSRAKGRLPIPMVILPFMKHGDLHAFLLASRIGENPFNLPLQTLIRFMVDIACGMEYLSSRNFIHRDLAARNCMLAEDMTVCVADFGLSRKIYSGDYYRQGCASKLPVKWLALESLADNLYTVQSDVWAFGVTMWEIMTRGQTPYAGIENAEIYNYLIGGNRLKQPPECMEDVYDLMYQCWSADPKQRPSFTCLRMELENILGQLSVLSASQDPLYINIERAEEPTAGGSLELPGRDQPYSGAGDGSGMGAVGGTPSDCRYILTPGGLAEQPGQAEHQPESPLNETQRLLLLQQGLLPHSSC
As to conditions: at 1 µM.

In assay [2] the target is Tyrosine-protein kinase Yes (Homo sapiens) (UniProt P07947). The settings on record: at 0.1 µM.
Assay [3] has the same target. The settings on record: at 1 µM.
Assay [4] has as its target T2, Tyrosine-protein kinase ZAP-70 (Homo sapiens) (UniProt P43403).
T2 sequence (whole entry): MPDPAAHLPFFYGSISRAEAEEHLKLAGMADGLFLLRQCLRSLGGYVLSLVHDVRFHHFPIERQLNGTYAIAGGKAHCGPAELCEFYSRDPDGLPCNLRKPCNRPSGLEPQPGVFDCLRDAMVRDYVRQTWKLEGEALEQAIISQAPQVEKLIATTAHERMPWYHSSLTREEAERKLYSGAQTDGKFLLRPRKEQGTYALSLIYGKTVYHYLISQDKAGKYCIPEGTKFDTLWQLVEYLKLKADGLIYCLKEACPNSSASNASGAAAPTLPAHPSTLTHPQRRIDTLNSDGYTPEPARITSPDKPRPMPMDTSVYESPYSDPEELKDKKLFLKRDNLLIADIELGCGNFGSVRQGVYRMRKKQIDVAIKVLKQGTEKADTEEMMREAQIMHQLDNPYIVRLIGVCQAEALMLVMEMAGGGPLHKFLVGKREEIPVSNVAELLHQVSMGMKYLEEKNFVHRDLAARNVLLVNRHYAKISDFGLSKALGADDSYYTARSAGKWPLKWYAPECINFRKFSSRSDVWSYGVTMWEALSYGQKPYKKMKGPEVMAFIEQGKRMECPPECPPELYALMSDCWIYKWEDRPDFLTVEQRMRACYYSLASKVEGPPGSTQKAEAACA
The settings on record: at 0.1 µM.

For assay [5], the target named is T2, Tyrosine-protein kinase ZAP-70 (Homo sapiens). As to conditions: at 1 µM.
The target of assay [6] is Serine/threonine-protein kinase B-raf (Homo sapiens) (UniProt P15056). As to conditions: at 0.1 µM.
Assay [7] shares this target. The settings on record: at 1 µM.
In assay [8] the test system is Serine/threonine-protein kinase B-raf (Homo sapiens), P15056 [V600E]. The settings on record: at 0.1 µM.
For assay [9] the test system is unchanged. As to conditions: at 1 µM.
Assay [10] has as its target RAF proto-oncogene serine/threonine-protein kinase (Homo sapiens) (UniProt P04049). The settings on record: at 0.1 µM.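 Note: values are mean CRAF kinase inhibition from profiling of the GSK Published Kinase Inhibitor Set.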

As a reminder, the inhibition is the relative decrease from the control value, in per cent.

Chain of Serine/threonine-protein kinase B-raf (Homo sapiens) (P15056 whole entry): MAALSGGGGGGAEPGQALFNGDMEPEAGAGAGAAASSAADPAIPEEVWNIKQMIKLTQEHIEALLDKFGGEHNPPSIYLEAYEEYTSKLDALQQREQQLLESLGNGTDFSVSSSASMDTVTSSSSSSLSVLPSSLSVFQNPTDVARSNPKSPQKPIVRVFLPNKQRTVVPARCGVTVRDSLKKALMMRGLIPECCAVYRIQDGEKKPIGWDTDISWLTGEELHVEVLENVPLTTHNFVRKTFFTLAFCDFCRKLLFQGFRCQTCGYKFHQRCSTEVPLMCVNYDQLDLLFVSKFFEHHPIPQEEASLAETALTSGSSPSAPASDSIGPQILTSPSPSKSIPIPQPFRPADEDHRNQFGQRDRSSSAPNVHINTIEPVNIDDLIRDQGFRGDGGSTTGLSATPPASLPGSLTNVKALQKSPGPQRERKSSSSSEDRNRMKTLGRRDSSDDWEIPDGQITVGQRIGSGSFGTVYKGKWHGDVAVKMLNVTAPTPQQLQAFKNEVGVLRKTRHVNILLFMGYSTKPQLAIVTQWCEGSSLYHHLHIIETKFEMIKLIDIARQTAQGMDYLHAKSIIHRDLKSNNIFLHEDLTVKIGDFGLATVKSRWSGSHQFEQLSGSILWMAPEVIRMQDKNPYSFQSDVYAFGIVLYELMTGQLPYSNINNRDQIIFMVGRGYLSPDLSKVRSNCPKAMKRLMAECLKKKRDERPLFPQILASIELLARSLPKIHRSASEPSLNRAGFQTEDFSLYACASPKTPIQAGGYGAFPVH
Chain of RAF proto-oncogene serine/threonine-protein kinase (Homo sapiens) (P04049 whole entry): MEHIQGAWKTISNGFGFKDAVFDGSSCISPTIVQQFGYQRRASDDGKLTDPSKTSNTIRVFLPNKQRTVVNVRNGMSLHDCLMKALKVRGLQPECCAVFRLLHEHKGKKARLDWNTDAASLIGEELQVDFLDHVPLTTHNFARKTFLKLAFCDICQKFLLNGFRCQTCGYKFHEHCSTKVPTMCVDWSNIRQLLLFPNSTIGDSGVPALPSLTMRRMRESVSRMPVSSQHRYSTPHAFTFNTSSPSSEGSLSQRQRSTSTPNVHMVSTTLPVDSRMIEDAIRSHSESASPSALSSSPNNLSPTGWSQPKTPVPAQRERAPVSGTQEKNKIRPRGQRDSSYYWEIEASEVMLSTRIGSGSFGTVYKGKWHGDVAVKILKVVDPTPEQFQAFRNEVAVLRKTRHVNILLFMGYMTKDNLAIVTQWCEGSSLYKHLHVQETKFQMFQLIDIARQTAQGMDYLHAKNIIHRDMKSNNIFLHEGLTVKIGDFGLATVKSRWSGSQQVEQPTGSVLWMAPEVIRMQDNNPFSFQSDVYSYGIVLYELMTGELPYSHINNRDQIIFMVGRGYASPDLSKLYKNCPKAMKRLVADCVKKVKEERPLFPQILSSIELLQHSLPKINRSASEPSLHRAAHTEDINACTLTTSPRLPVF
Chain of Serine/threonine-protein kinase B-raf (Homo sapiens), P15056 [V600E] (P15056 whole entry V600E): as the sequence (P15056 whole entry) above, with V600E counted along it
Chain of Tyrosine-protein kinase Yes (Homo sapiens) (P07947 2-543 limits assumed): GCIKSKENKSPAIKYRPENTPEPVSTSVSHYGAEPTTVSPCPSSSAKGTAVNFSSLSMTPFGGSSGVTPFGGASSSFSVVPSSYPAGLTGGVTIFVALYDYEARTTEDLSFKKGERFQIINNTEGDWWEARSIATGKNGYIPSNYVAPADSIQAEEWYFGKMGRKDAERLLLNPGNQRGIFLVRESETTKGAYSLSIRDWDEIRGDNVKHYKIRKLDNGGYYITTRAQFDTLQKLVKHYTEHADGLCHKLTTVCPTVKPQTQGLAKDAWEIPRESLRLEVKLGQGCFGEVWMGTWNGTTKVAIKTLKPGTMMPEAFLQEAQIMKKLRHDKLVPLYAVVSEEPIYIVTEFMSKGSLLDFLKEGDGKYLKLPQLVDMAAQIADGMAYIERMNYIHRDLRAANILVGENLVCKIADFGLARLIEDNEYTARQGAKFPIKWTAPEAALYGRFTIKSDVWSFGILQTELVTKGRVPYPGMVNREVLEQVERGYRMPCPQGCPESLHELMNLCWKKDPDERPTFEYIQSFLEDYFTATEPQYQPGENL

Regarding `O=C1Nc2ccccc2/C1=C/Nc1ccc2[nH]c(=O)[nH]c2c1`, the inhibition in [1] turned out to be 21.6%; in assay [2] it was 6.92%; in assay [3], 27.2%; in assay [4], 3.11%; in assay [5] it was 7.45%; in assay [6] it was 9.63%. Further, the inhibition amounted to 10.4% in [7], 8.7% in assay [8], 8.75% in [9] and 0.68% in assay [10].

Turning to `NS(=O)(=O)c1cccc(-c2cc3ccncc3cc2OCc2ccccc2)c1`, the inhibition in assay [1] was 3.23%; in [2], 0.88%; in [3], 2.73%; in [4], 2.48%; in [5], 4.15%; in assay [6] it was 6.76%. Besides, the inhibition in assay [7] came to 6.57%; in assay [8] it was 5.8%; in assay [9], 5.78%; in assay [10], 2.97%.

As to `CN(C)C(=O)O[C@@H]1CN[C@@H](C#Cc2cc3ncnc(Nc4ccc(OCc5cccc(F)c5)c(Cl)c4)c3s2)C1`, the inhibition in assay [1] is -0.16%; in assay [2], 3.49%; in assay [3], 5.24%; in [4] it was 0.96%; in assay [5], 2.42%; in [6] it was 0.07%. Moreover, the inhibition in assay [7] was 3.2%; in assay [8], 0.85%; in assay [9], 3.23%; in assay [10], -2.83%.

As to `Cc1ccc2c(-c3ccnc(Nc4cccc(C(F)(F)F)c4)n3)c(-c3ccccc3)nn2n1`, the inhibition amounted to 17.5% in assay [1]; 53.8% in assay [2]; 91.8% in assay [3]; 0.09% in assay [4]; 2.06% in [5]; 6.35% in [6]. Moreover, the inhibition in [7] stood at 14.1%; in [8] it was 4.17%; in [9] it was 8.85%; in assay [10] it was 4.15%.

As to `CCS(=O)(=O)c1ccc(OC)c(Nc2nccc(N(C)c3ccc4c(C)n[nH]c4c3)n2)c1`, the inhibition turned out to be 7.2% in assay [1]; 29.3% in [2]; 73.9% in [3]; 0.81% in assay [4]; 2.48% in assay [5]; 6.4% in [6]. For the same molecule, the inhibition is 8.1% in assay [7], 5.33% in assay [8], 5.98% in [9] and 1.8% in [10].

`NS(=O)(=O)c1ccc(Nc2cc(-c3cccc(O)c3)n[nH]2)cc1`: the inhibition in assay [1] amounted to 9.19%; in assay [2], 2.39%; in [3], 5.84%; in assay [4] it was 4.04%; in assay [5], 6.29%; in assay [6], 7.97%. Moreover, the inhibition in [7] is 8.05%; in assay [8], 6.98%; in [9], 6.29%; in assay [10] it was 1.44%.

Take `CS(=O)(=O)CCNCc1nc(-c2ccc3ncnc(Nc4ccc(OCc5cccc(C(F)(F)F)c5)cc4)c3c2)cs1`: the inhibition amounted to 1.66% in assay [1]; 1.94% in [2]; 3.56% in [3]; 1.5% in assay [4]; 0.78% in assay [5]; 1.81% in assay [6]. In addition, the inhibition is 2.12% in assay [7], 2.15% in [8], -0.18% in assay [9] and 0.97% in assay [10].

`CC(C)c1ccc(Nc2nccc(-c3cnn4ncccc34)n2)cc1`: the inhibition was found to be 4.27% in assay [1]; 3.25% in assay [2]; 6.98% in [3]; 1.01% in assay [4]; 6.84% in assay [5]; 4.59% in [6]. The inhibition in [7] was 13.7%; in [8] it was 5.11%; in assay [9], 11.6%; in assay [10], 0.59%.

On to `NS(=O)(=O)c1ccc(NC=C2C(=O)Nc3ccc4ncsc4c32)cc1`, for which the inhibition was found to be 42.4% in assay [1]; 9.65% in assay [2]; 41.5% in assay [3]; 3.29% in assay [4]; 11.9% in [5]; 15.4% in [6]. The inhibition is 60.5% in assay [7], 16.6% in assay [8], 61.2% in assay [9] and 11.6% in assay [10].

Consider `COc1cccc(-n2nc(C)c3c(N/N=C(\C)c4ccncc4)ncnc32)c1`, for which the inhibition in assay [1] was found to be 2.25%; in assay [2], 1.18%; in assay [3], 0.82%; in assay [4] it was 0.82%; in [5], 2.35%; in assay [6] it was 0.14%. The inhibition in [7] was -1.61%; in assay [8], 0.28%; in assay [9], -0.78%; in assay [10], -2.44%.

For the molecule `Cc1ccc(O)cc1Nc1ccnc2ccc(S(C)(=O)=O)cc12`, the inhibition in [1] is 19.1%; in assay [2], 89.3%; in [3], 99%; in assay [4], 2.4%; in assay [5], 1.31%; in assay [6], 15.3%. Moreover, the inhibition in [7] was 32.5%; in assay [8] it was 13.8%; in assay [9], 26%; in assay [10], -4.03%.

Consider `Nc1nccc(-c2c(-c3ccc(F)cc3)nn3cc(C(F)(F)F)ccc23)n1`, for which the inhibition in assay [1] is 1.24%; in assay [2], 0.91%; in [3] it was 1.92%; in [4], -0.68%; in [5], -1.16%; in assay [6] it was 0.06%. The inhibition in assay [7] was 0.3%; in assay [8] it was 0.14%; in [9], -0.28%; in assay [10] it was -3.59%.

Turning to `CC(C)c1ccc2c(c1)NC(=O)/C2=N/Nc1ccc(S(N)(=O)=O)cc1`, the inhibition in assay [1] was 2.75%; in assay [2] it was 2.45%; in assay [3] it was 9.19%; in assay [4] it was -0.31%; in assay [5], 1.5%; in assay [6] it was -0.82%. Also, the inhibition is -1.25% in assay [7], 0.24% in assay [8], -0.56% in [9] and -2.32% in assay [10].

On to `CS(=O)(=O)Nc1cccc(-c2ccc3c(NC(=O)C4CC4)n[nH]c3c2)c1`, for which the inhibition in assay [1] came to 17.9%; in assay [2], 2.95%; in assay [3] it was 2.86%; in assay [4], 1.35%; in [5], 1.3%; in assay [6], 1.25%. Moreover, the inhibition in [7] turned out to be 2.51%; in [8], 1.61%; in assay [9] it was 2.94%; in [10] it was 8.26%.

As for `COC(=O)Nc1nc2cc(Oc3ccc(NC(=O)Nc4cccc(Br)c4)cc3)ccc2[nH]1`, the inhibition in assay [1] was 15.3%; in assay [2] it was 4.4%; in [3], 6.98%; in [4], 5.03%; in [5], 3.22%; in [6], 13%. For the same molecule, the inhibition in assay [7] was 20.6%; in assay [8], 11.3%; in [9] it was 20.8%; in [10], -5.74%.

As for `CN1CCN(C(=O)c2ccc(NC(=O)Nc3ccc(N(C)c4ccnc(Nc5ccc(CS(C)(=O)=O)cc5)n4)cc3)cc2)CC1`, the inhibition in assay [1] stood at 21.9%; in assay [2], 2.29%; in assay [3], 16.2%; in assay [4] it was 2.02%; in [5], 5.2%; in assay [6] it was 2.69%. The inhibition came to 14.5% in assay [7], 3.84% in [8], 11.8% in assay [9] and 2.58% in [10].

For `Nc1ccc(C#Cc2cncnc2Nc2ccc(OCc3cccc(F)c3)c(Cl)c2)cc1`, the inhibition in [1] was 3.64%; in assay [2], 1.94%; in assay [3] it was 8.1%; in assay [4], -0.01%; in [5], -1.74%; in assay [6] it was 4.78%. The inhibition in assay [7] was 3.99%; in [8], 4.21%; in assay [9] it was 3.42%; in [10], -3.06%.
